In assay [1] the target is Glucocorticoid receptor (Homo sapiens) (UniProt P04150). Nature of the assay: ATG_GR_TRANS: Attagene TRANS-FACTORIAL HepG2 Assay for human Glucocorticoid Receptor (GR) (AID 2282978; active = hit-call score of the fitted dose curve at least 0.9, where 1 is the maximum;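 also: activators score as hits since higher reporter transcript over DMSO is fitted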). Conditions: HepG2 Attagene TRANS GR reporter, mRNA transcription. In a few lines: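 Exogenous NR-GAL4 fusion activity was assessed through induced GAL4-UAS reporter transcripts in transfected human HepG2 cells, quantified after 24 h by RT-PCR and fluorescent capillary electrophoresis with DMSO as baseline.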
Sequence of Glucocorticoid receptor (Homo sapiens) (P04150 whole entry, looked up, the tested form may be a part): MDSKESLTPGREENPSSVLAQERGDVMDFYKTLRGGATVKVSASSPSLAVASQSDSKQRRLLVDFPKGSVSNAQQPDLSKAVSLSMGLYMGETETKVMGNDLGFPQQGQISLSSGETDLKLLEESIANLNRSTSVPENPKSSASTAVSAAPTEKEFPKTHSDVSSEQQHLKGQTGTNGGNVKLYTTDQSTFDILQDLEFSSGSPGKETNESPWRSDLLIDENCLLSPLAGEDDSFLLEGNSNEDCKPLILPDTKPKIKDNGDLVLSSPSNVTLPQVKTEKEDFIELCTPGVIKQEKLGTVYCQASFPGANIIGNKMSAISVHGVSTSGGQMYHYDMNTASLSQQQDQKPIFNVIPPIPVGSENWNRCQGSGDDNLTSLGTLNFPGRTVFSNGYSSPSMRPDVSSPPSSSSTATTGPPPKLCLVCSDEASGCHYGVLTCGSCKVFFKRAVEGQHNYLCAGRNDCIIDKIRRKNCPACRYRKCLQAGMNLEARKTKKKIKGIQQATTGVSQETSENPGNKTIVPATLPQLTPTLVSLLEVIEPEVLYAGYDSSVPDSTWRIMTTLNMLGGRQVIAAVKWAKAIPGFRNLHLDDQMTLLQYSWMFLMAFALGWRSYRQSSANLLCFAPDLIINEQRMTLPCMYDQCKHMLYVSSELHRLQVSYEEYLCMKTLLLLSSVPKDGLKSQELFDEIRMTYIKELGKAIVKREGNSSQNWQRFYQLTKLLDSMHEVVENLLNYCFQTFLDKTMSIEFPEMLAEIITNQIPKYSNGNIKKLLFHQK

A short description of assay [2]: ATG_M_06_TRANS: Attagene TRANS-FACTORIAL HepG2 Assay for M06 Transcription Factor (Internal Marker) (AID 2282983; active = hit-call score of the fitted dose curve at least 0.9, where 1 is the maximum). Conditions: HepG2 Attagene TRANS M06 internal marker reporter. In a few lines:
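Cells: HepG2, transient multi-reporter transfection. Exposure: 24 h. Detection: RT-PCR, 6-FAM labelling, HpaI digestion (2 h, 37 °C), capillary electrophoresis. Baseline: DMSO.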

Assay [3] has as its target Nuclear receptor subfamily 4 group A member 2 (Homo sapiens) (UniProt P43354). Nature of the assay: ATG_NURR1_TRANS: Attagene TRANS-FACTORIAL HepG2 Assay for human Nuclear Receptor Related Protein 1 (NURR1) (AID 2282985; active = hit-call score of the fitted dose curve at least 0.9, where 1 is the maximum). Conditions: HepG2 Attagene TRANS reporter, mRNA readout. An outline of the steps:
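HepG2 / transient MRTU transfection / 24 h compound exposure / RT-PCR + CE fluorescence of reporter mRNA / gain-of-signal vs DMSO.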

The target in assay [4] is Transcriptional activator Myb (Homo sapiens) (UniProt P10242). Nature of the assay: ATG_Myb_CIS: Attagene CIS-FACTORIAL HepG2 Assay for human Myeloblastosis (Myb) Proto-Oncogene Transcription Factor (AID 2282986). Conditions: HepG2 Attagene CIS-FACTORIAL Myb reporter transcription; actives raise or lower the signal. In a few lines: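 In this HepG2 transient-transfection format, cis-regulated reporter mRNA is quantified 24 h post-dosing by RT-PCR with capillary electrophoresis, fitted bidirectionally to DMSO baseline.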
Sequence of Transcriptional activator Myb (Homo sapiens) (P10242 whole entry, looked up): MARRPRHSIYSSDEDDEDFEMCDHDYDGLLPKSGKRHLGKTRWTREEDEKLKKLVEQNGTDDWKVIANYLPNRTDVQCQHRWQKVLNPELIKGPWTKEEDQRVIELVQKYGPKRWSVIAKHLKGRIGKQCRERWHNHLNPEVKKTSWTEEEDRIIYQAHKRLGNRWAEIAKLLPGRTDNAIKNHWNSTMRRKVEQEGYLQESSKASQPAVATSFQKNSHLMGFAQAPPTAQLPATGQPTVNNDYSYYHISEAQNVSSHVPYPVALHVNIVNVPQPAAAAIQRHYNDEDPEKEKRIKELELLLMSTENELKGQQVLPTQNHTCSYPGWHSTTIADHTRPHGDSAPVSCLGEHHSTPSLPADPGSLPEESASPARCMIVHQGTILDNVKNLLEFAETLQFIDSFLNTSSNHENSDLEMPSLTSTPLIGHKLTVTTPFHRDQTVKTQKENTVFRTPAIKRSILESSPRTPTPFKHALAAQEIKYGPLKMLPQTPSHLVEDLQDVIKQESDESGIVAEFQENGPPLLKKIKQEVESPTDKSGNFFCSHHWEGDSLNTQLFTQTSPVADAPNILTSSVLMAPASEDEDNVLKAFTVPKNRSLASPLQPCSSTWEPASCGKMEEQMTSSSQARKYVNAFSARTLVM

For assay [5], the target named is Nuclear respiratory factor 1 (Homo sapiens) (UniProt Q16656). Nature of the assay: ATG_NRF1_CIS: Attagene CIS-FACTORIAL HepG2 Assay for human Nuclear Respiratory Factor 1 (NRF1) Orphan Gene (AID 2282987). Conditions: HepG2 NRF1 cis-element reporter, Attagene multiplex; actives raise or lower the signal. An outline of the steps: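 Using DMSO as baseline, gain- or loss-of-signal was fitted for reporter mRNA levels in HepG2 cells transiently transfected with cis-regulated reporter units. Samples were taken 24 h after dosing and read by RT-PCR with capillary electrophoresis.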
Sequence of Nuclear respiratory factor 1 (Homo sapiens) (Q16656 whole entry, looked up): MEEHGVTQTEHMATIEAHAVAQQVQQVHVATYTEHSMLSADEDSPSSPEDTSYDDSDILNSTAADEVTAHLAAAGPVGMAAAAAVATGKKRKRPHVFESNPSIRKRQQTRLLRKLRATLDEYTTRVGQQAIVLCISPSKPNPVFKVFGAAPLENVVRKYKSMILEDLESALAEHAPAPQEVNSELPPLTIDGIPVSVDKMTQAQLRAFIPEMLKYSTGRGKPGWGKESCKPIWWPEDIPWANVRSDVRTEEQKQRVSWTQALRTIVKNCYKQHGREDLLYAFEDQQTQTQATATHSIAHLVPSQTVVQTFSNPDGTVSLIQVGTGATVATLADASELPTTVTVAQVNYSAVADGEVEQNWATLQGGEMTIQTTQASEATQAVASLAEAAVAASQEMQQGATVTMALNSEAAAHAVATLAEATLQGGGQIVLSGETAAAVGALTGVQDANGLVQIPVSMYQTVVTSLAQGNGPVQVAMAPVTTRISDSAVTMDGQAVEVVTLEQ

Assay [6] is described as follows: ATG_NFI_CIS: Attagene CIS-FACTORIAL HepG2 Assay for human Nuclear Factor I (NFI) (AID 2282989). The settings on record: HepG2 cis-regulatory reporter, NFI response element transcription; actives raise or lower the signal. In a few lines: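 Transient MRTU transfection of HepG2 → 24 h chemical dosing → total RNA, oligo(dT) RT → PCR, 6-FAM primer extension, HpaI cut → capillary electrophoresis. Endpoint fitted bidirectionally relative to DMSO.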

The target of assay [7] is Myc proto-oncogene protein (Homo sapiens) (UniProt P01106). Nature of the assay: ATG_Myc_CIS: Attagene CIS-FACTORIAL HepG2 Assay for human Myelocytomatosis (Myc) Proto-Oncogene Transcription Factor (AID 2282990). The settings on record: HepG2, Attagene cis-reporter transcription factor activity; actives raise or lower the signal. An outline of the steps:
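Read-out: fluorescent reporter mRNA fragments resolved by capillary electrophoresis after RT-PCR. Human HepG2 liver cells carried transfected cis-element reporter units and were dosed for 24 h. Gain or loss of signal fitted relative to DMSO baseline.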

Assay [8] is described as follows: ATG_NF_kB_CIS: Attagene CIS-FACTORIAL HepG2 Assay for human Nuclear Factor Kappa B (NF-kB) (AID 2282991). The settings on record: HepG2 Attagene cis-factorial NF-kB reporter mRNA; actives raise or lower the signal. In a few lines:
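Endpoint from a 52-component multiplexed HepG2 reporter panel: cis-regulated transcription units transiently transfected, 24 h dosing, reporter mRNA quantified by RT-PCR and capillary electrophoresis, scored as increase or decrease against DMSO.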

Assay [9] can be described thus: ATG_NRF2_ARE_CIS: Attagene CIS-FACTORIAL HepG2 Assay for human Nuclear Factor Erythroid 2 Related Factor 2 (NFR2) response to Antioxidant Response Elements (ARE) (AID 2282992).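 As to AC50: reporter mRNA level measured by RT-PCR and capillary electrophoresis fluorescence.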 Conditions: HepG2 Attagene ARE/NRF2 reporter, transcription factor activity; actives raise or lower the signal. An outline of the steps:
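HepG2 cells transiently transfected with multiplexed cis-regulated reporter transcription units measure endogenous transcription factor activity. Reporter mRNA at 24 h is quantified by RT-PCR, fluorescent labelling and capillary electrophoresis, with bidirectional fitting relative to DMSO.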

The nature of assay [10]: ATG_Oct_MLP_CIS: Attagene CIS-FACTORIAL HepG2 Assay for human Octamer-Binding Transcription Factor (Oct) (AID 2282993). Conditions: HepG2 Attagene cis-factorial Oct reporter, mRNA; actives raise or lower the signal. In a few lines:
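Transient MRTU transfection of HepG2 → 24 h compound treatment → RNA isolation, reverse transcription, PCR → 6-FAM primer extension, HpaI digest → capillary electrophoresis. Activity fitted both directions against DMSO.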

The target of assay [11] is Cellular tumor antigen p53 (Homo sapiens) (UniProt P04637). Nature of the assay: ATG_p53_CIS: Attagene CIS-FACTORIAL HepG2 Assay for human p53 Transcription Factor (AID 2282994). The settings on record: HepG2 p53 cis-element reporter, Attagene mRNA; actives raise or lower the signal. An outline of the steps:
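HepG2 cells transiently transfected with multiplexed cis-regulated reporter transcription units read endogenous TF activity. After 24 h compound exposure, reporter mRNA was quantified by RT-PCR, fluorescent labelling, HpaI digestion and capillary electrophoresis; bidirectional fits versus DMSO baseline.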

A short description of assay [12]: BSK_3C_uPAR: BioMAP Diversity Plus: 3C Assay for Urokinase-type plasminogen activator receptor (uPAR) Biomarker Activity (AID 2282998). The settings on record: BioMAP 3C HUVEC, uPAR biomarker ELISA; actives raise or lower the signal. An outline of the steps: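 ELISA readout of uPAR on human vascular endothelium (umbilical vein primary cells), taken 24 h after chemical dosing. Increases and decreases are both fitted relative to DMSO vehicle.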

A short description of assay [13]: BSK_3C_VCAM1: BioMAP Diversity Plus: 3C Assay for Vascular cell adhesion molecule 1 (VCAM1) Biomarker Activity (AID 2282999). Conditions: BioMAP 3C HUVEC, VCAM1 ELISA, cytokine-stimulated; actives raise or lower the signal. In a few lines: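 Human umbilical vein endothelial cells (3C system), biomarker read by ELISA 24 h after dosing; bidirectional fit against DMSO baseline. Cytotoxicity tracked by SRB total-protein staining in parallel cultures at biomarker time.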
In general terms: ELISA stands for enzyme-linked immunosorbent assay.

Assay [14] is described as follows: BSK_4H_Eotaxin3: BioMAP Diversity Plus: 4H Assay for Eotaxin 3 Biomarker Activity (AID 2283000).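 As to outcome: CCL26 protein level quantified by ELISA in parallel with SRB cytotoxicity check.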 Conditions: primary human endothelial cells (HUVEC); actives raise or lower the signal. An outline of the steps:
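Human umbilical vein endothelial cells (BSK_4H system) dosed with test chemical; Eotaxin-3 (CCL26) measured by ELISA 24 h after dosing. Bidirectional curve fitting relative to DMSO negative control as baseline.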

The target of assay [15] is Oxysterols receptor LXR-beta (Homo sapiens) (UniProt P55055). Nature of the assay: ATG_LXRb_TRANS: Attagene TRANS-FACTORIAL HepG2 Assay for human Liver X Receptor beta (LXRb) (AID 2282981; active = hit-call score of the fitted dose curve at least 0.9, where 1 is the maximum). Conditions: HepG2 Attagene TRANS GAL4-LXRb reporter, mRNA. In a few lines: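 Gain-of-signal mRNA reporter endpoint, DMSO as negative control. Transiently transfected HepG2 cells carrying the NR-Gal4 chimera and GAL4-UAS reporter units were treated 24 h; transcripts quantified by RT-PCR and capillary electrophoresis fluorescence.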
Sequence of Oxysterols receptor LXR-beta (Homo sapiens) (P55055 whole entry, looked up, the tested form may be a part): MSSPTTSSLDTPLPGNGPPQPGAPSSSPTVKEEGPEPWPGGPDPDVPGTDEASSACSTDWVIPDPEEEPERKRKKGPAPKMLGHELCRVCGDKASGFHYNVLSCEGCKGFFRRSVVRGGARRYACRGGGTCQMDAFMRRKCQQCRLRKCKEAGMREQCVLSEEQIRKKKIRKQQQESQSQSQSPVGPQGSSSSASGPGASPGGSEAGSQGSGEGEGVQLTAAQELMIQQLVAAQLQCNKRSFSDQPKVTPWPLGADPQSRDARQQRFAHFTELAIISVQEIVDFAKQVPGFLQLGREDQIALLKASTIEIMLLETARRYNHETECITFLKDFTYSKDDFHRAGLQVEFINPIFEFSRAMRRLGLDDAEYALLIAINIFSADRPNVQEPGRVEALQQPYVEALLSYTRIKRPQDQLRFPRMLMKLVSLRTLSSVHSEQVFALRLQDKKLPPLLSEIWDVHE

Assay [16] addresses Bile acid receptor (Homo sapiens) (UniProt Q96RI1). Nature of the assay: ATG_FXR_TRANS: Attagene TRANS-FACTORIAL HepG2 Assay for Farnesoid X Receptor (FXR) (AID 2282979; active = hit-call score of the fitted dose curve at least 0.9, where 1 is the maximum;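 also: hits raise reporter mRNA above DMSO so AC50 marks FXR activation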). Conditions: HepG2 Attagene TRANS FXR-GAL4 reporter transcription. An outline of the steps:
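Reporter transcripts from transfected HepG2 cells were measured 24 h after dosing, using RT-PCR with capillary electrophoresis of 6-FAM-labelled fragments. The read-out reflects activity of exogenous FXR-Gal4 chimera on GAL4-UAS units, with induction relative to DMSO.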

Assay [17] in a line: ATG_M_32_TRANS: Attagene TRANS-FACTORIAL HepG2 Assay for M32 Transcription Factor (Internal Marker) (AID 2282984; active = hit-call score of the fitted dose curve at least 0.9, where 1 is the maximum;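 also: transcript level of a background control reporter unit measured by RT-PCR and capillary electrophoresis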). Conditions: HepG2 Attagene TRANS M32 internal marker reporter. An outline of the steps:
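Capillary electrophoresis of 6-FAM-labelled reporter fragments gives the signal; data fitted for gain over DMSO negative control. Source: HepG2 cells bearing transient multiple reporter transcription units, 24 h exposure.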

The nature of assay [18]: BSK_3C_TissueFactor: BioMAP Diversity Plus: 3C Assay for Tissue Factor Biomarker Activity (AID 2282997). The settings on record: BioMAP 3C HUVEC, tissue factor biomarker readout; actives raise or lower the signal. An outline of the steps: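 Dosing of human umbilical vein endothelial cells preceded a 24 h incubation. Tissue Factor was then read by ELISA, with increases and decreases both scored relative to DMSO controls.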

Assay [19] deals with human Peroxisome Proliferator-activated Receptor alpha (PPARa), PPARA (gene 5465) (UniProt Q07869). Nature of the assay: ATG_PPARa_TRANS: Attagene TRANS-FACTORIAL HepG2 Assay for human Peroxisome Proliferator-activated Receptor alpha (PPARa) (AID 2283001; active = hit-call score of the fitted dose curve at least 0.9, where 1 is the maximum). In a few lines: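 Measures transcriptional activity of an exogenous chimeric PPARa-Gal4 protein in transiently transfected HepG2 cells after 24 h dosing. Reporter mRNA quantified via RT-PCR and capillary electrophoresis; DMSO served as negative control.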
Sequence of human Peroxisome Proliferator-activated Receptor alpha (PPARa), PPARA (gene 5465) (Q07869 whole entry, looked up, the tested form may be a part): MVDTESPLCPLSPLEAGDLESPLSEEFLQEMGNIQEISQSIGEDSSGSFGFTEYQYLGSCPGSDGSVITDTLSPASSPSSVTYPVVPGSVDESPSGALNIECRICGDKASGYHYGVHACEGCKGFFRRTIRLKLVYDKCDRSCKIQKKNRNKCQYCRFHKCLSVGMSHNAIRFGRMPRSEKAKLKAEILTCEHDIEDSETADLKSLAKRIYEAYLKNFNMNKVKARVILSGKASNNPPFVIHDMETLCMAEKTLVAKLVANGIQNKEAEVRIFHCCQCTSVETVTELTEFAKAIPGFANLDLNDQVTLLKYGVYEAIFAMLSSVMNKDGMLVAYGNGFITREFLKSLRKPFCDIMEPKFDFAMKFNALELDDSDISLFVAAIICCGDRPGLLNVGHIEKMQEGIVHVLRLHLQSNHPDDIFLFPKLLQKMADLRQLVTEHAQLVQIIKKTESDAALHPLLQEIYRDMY

For orientation: AC50 means the concentration at which the activity in the assay is half-maximal.

Records with an inconclusive call do not appear. Calls of active or inactive are those of the source. The calls were made as follows, unless noted: active = hit-call score of the fitted dose curve at least 0.9, where 1 is the maximum; inactive = score below 0.9.

Sequence of Cellular tumor antigen p53 (Homo sapiens) (P04637 whole entry, looked up): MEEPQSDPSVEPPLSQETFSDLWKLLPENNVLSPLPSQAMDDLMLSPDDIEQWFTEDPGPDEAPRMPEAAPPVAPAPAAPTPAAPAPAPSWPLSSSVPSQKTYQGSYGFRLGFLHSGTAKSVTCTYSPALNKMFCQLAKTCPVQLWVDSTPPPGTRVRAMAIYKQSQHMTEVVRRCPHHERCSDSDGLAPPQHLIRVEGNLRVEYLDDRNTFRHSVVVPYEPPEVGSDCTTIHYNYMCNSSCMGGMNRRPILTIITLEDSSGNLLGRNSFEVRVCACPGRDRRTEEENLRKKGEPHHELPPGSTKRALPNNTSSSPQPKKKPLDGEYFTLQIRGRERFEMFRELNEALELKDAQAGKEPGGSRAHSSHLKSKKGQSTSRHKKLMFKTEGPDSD
Sequence of Myc proto-oncogene protein (Homo sapiens) (P01106 whole entry, looked up, the tested form may be a part): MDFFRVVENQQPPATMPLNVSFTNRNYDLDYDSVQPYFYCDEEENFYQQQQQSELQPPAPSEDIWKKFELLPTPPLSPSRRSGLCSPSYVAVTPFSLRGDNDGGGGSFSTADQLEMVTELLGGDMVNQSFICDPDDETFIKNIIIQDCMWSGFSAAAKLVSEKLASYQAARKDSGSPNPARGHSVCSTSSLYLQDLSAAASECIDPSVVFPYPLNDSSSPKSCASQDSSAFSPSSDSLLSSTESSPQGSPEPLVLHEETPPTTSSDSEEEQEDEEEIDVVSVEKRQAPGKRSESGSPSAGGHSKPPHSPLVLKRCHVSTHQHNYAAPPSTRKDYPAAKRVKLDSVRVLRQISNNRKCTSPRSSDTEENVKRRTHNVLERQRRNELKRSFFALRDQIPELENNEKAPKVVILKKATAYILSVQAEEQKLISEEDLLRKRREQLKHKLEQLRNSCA
Sequence of Nuclear receptor subfamily 4 group A member 2 (Homo sapiens) (P43354 whole entry, looked up): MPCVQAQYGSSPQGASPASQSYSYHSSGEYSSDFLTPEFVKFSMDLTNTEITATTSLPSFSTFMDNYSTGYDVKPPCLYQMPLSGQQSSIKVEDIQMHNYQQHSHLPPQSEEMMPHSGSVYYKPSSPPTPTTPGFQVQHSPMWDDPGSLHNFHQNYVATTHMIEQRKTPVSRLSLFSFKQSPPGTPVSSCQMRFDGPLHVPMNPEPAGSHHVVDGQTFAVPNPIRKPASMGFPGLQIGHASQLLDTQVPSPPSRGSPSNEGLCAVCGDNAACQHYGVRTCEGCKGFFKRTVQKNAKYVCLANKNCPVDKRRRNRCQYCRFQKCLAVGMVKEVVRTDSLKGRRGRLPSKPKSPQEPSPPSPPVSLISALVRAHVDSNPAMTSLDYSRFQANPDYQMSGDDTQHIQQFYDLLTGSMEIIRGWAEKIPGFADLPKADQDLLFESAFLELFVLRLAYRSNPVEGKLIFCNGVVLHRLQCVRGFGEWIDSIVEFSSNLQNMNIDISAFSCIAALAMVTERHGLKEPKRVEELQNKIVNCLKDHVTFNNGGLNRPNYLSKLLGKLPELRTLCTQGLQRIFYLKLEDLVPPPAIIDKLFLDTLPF
Sequence of Bile acid receptor (Homo sapiens) (Q96RI1 whole entry, looked up, the tested form may be a part): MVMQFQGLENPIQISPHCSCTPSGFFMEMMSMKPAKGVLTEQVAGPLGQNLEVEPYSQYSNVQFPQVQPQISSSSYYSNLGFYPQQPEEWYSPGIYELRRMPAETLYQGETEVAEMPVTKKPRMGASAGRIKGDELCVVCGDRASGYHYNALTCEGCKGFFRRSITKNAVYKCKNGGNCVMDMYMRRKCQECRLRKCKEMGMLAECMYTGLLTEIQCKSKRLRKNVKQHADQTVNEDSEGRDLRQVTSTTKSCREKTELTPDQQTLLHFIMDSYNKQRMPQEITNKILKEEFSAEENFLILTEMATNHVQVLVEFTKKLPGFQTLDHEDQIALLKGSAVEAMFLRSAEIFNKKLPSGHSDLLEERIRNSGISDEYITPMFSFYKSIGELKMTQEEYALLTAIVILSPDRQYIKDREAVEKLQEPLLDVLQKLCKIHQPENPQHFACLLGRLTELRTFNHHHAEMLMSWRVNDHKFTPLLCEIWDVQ

With `[As]#[In]`, the outcome in assay [1], in [2], in assay [3], in assay [4], in assay [5] and in assay [6] was inactive. For the same compound, the call in [7], in assay [8], in assay [9], in assay [10], in [11] and in [12] was inactive. The result in [13] and in assay [14] was inactive.

For the compound `Brc1ccc(Oc2ccccc2)cc1`, the compound was classed as inactive in assay [1], in [15], in assay [2], in [3], in assay [4] and in [5]. Moreover, the outcome in assay [7], in [8], in assay [11], in assay [12], in assay [13] and in assay [14] was inactive. For the same compound, the concentration at half-maximal activity (AC50) in assay [6] was 158 µM (active); in assay [9], 74 µM (active); in assay [10] it was 177 µM (active).

Consider `ClCCOCCCl`, for which the result in assay [16], in [15], in assay [17], in assay [3], in assay [4] and in assay [5] was inactive. The compound was called inactive in assay [6], in [7], in assay [8], in [9], in [10] and in assay [11]. For the same compound, the result in [18], in assay [12], in assay [13] and in [14] was inactive.

Take `Cn1cc(-c2ccccc2)c(=O)c(-c2cccc(C(F)(F)F)c2)c1`: the compound was called inactive in assay [1], in [17], in [4], in [6], in assay [7] and in assay [10]. In addition, the call in assay [11], in [18], in assay [12], in assay [13] and in assay [14] was inactive. The concentration at half-maximal activity (AC50) in assay [5] is 100 µM (active); in assay [8], 100 µM (active); in assay [9], 44.2 µM (active).

In the case of `c1ccc(N=Nc2ccccc2)cc1`, the compound was called inactive in [1], in assay [2], in [4], in assay [5], in [6] and in assay [7]. The outcome in assay [8], in assay [10], in assay [11], in [13], in assay [14] and in assay [19] was inactive. Also, in assay [9], the AC50 is 61.2 µM (active).

Take `CN(C)C(=O)Nc1ccc(Cl)cc1`: the compound was classed as inactive in assay [16], in assay [15], in assay [2], in assay [17], in [4] and in assay [5]. In addition, the result in [6], in assay [7], in assay [8], in [9], in assay [10] and in assay [11] was inactive. Further, the outcome in assay [13], in assay [14] and in [19] was inactive.

On to `Oc1ccc2ccc3cccc4ccc1c2c34`, for which the result in [1], in [2], in assay [17], in assay [4], in assay [5] and in assay [6] was inactive. In addition, the result in assay [7], in assay [8], in assay [9], in assay [10] and in assay [11] was inactive. Moreover, the AC50 in assay [18] is 32.6 µM (active); in assay [12], 22.3 µM (active); in assay [13] it was 35.4 µM (active); in assay [14] it was 28.6 µM (active).

The values above are taken from PubChem BioAssay (EPA / NIEHS).
